We go through 59 molecules from PubChem BioAssay AID2315 (National Center for Advancing Translational Sciences (NCATS), 2010).

About 27,000 (9.3%) of roughly 290,000 compounds were called active. Cut-off read from the data, not from the text of the source: active = inhibition mostly above about 28% (no sharp cut-off); inactive = mostly below about 43%. Many of the other results were omitted from the sample, so actives are more common in it than they were.

The nature of the assay: A qHTS for Small Molecule Inhibitors of Shiga Toxin. For inhibition: 0% is about no effect. Particulars: Vero cells, Shiga toxin protein synthesis inhibition reporter; at 38.7 µM, active compounds read high.
Take `Cc1ccc(C)c(S(=O)(=O)N2CCN(C(=O)Nc3ccccc3)CC2)c1`: the inhibition is 17.4% (inactive).

As to `COc1ccc(-c2cc(C(=O)N3CCN(Cc4ccc5c(c4)OCO5)CC3)on2)cc1OC`, the inhibition was -5.83% (inactive). For `COc1ccc(OCc2cccc(C(=O)N3CCCC3)c2)cc1`, the inhibition is 147% (active). Next, `O=S(=O)(Cc1nnnn1-c1ccccc1)c1ccccc1`: -12.2% (inactive). Next, `CC(C)=N/N=C1/NC(=O)C(Cc2ccccc2)S1` (centres undefined): -7.41% (inactive); `COC(=O)c1ccc(CNC(=O)C2CCC(=O)N(Cc3cccc(F)c3)C2)cc1` (centres undefined): -2.68% (inactive); `CCn1c(SCC(=O)c2ccc(Cl)s2)nnc1-c1cccs1`: 73.6% (active).

On to `CC(Oc1ccc(F)cc1)C(=O)N1CCN(c2ncccn2)CC1` (centres undefined), for which the inhibition was -12.5% (inactive). Then `O=C(COC(=O)Cn1cnc2ccccc21)Nc1cccc2c1C(=O)c1ccccc1C2=O`, with -13.5% (inactive); and `COc1ccc(NS(=O)(=O)c2ccc(F)cc2F)cn1`, with -5.14% (inactive). Regarding `c1csc(-c2nnc(COc3ccc4c(c3)OCO4)o2)c1`, the inhibition is 100% (active).

Consider `O=C(CCl)NNc1nc(-c2ccccc2)c2cc(Cl)ccc2n1`, for which the inhibition was -6.68% (inactive). For `C/C(=N\NS(=O)(=O)c1ccc(Br)cc1)c1cccs1`, the inhibition was -4.11% (inactive). Turning to `Cc1ccc2c(C)c(C(=O)N3CCC(N4CCC(C(=O)NC5CC5)CC4)CC3)oc2c1`, the inhibition was -13.3% (inactive).

With `COc1ccc(-n2cnnc2SCC(=O)Nc2cccc(S(N)(=O)=O)c2)cc1`, the inhibition is -21.7% (inactive). With `c1ccc(-n2ncc3c(N4CCCC4)ncnc32)cc1`, the inhibition was 27.5% (inactive). Next, `COc1ccc(C(=O)CC2C(=O)N(C)C(=O)N(C)C2=O)cc1`: 13.8% (inactive); `O=C(Nc1cccc2cccnc12)c1cccc(N2C(=O)CCC2=O)c1`: 30.9% (inactive); `CCCCC(=O)Nc1ccc2c(c1)OCCO2`: 70.5% (active).

As for `O=C(Nc1ccon1)c1sc2ccccc2c1Cl`, the inhibition was 88% (active). Next, `CCC(O)C1CCN(Cc2cn(-c3ccc(OC)cc3)nc2-c2cccc(F)c2)CC1` (centres undefined): 50.9% (inactive); `COc1ccc(CN(C)C(=O)CC(c2ccccc2)c2ccccc2)cc1`: 6.72% (inactive). Then `Cc1ccc(/C=N/NC(=O)C2=NNC(c3ccccc3)(c3ccccc3)C2)c(O)c1`, with 33.7% (inactive); and `Cc1ccc(C(=O)OCC(=O)NC(=O)Cc2ccccc2)c(O)c1`, with -0.702% (inactive); and `O=C(Cn1ccc2cc(S(=O)(=O)N3CCCC3)ccc21)NCc1ccccc1`, with -6.39% (inactive).

In the case of `CCCC(=O)N(CCN1CCOCC1)c1nc2ccc(OCC)cc2s1`, the inhibition is 1.4% (inactive). Then `C/C(=N\Nc1nc2ccccc2[nH]1)c1cccs1`, with 97.5% (active). Next, `COc1ccccc1C(=O)N1C(CC(=O)Nc2ccccc2C)C(=O)NC2CCCCC21` (centres undefined): -1.4% (inactive). Consider `O=C(Cc1cccs1)Nc1cccc(-c2nc3ccccc3[nH]2)c1`, for which the inhibition was 3.19% (inactive). As to `CN(C)CCNc1ccc(-c2n[nH]c(=O)c3ccccc23)cc1[N+](=O)[O-]`, the inhibition was -10.6% (inactive). Next, `O=C(c1ccco1)N1CCN(Cc2cccc(C(F)(F)F)c2)CC1`: -13.9% (inactive); `CS(=O)(=O)N(CC(=O)Nc1ccc(F)cc1)C1CCCCC1`: 18.9% (inactive); `CC(C)OCCCNC(=O)CNC(=O)c1cccs1`: -2.7% (inactive).

For the molecule `CC(C)(C)OC(=O)NCCCCCC(=O)N/N=C/c1coc2ccccc2c1=O`, the inhibition is 69.6% (active). For the molecule `Cc1ccc(Cl)cc1NC(=O)c1ccccn1`, the inhibition is 31.5% (active). Next, `COc1ccc(N2CCN(C(=O)Cn3cnc4sc(C)c(S(=O)(=O)N5CCOCC5)c4c3=O)CC2)cc1`: -21.2% (inactive); `O=C(Cc1ccccc1Cl)N1CCOCC1`: -11.4% (inactive); `CC(C)(CNC(=O)Cc1ccc(Cl)cc1Cl)N1CCOCC1`: 2.65% (inactive). Next, `COc1ccc(C(=O)CSc2nnc(-c3ccco3)o2)cc1`: 10.9% (inactive); `Cc1ccnc2nc(C(=O)Nc3nnc(-c4ccccc4)o3)nn12`: 71.9% (active). Next, `CCn1c(SCc2ccccc2)nc2cc(OC)c(OC)cc2c1=O`: -6.05% (inactive).

On to `Cc1cc(=O)oc2c3c(cc(OCC(=O)N[C@H](C(=O)O)c4ccccc4)c12)OC(C)(C)CC3`, for which the inhibition was 9.9% (inactive). Next, `CN1CCN(/N=C/c2ccc(-c3ccc([N+](=O)[O-])cc3)o2)CC1`: 46.8% (active).

As to `Cc1ccc(S(=O)(=O)NC(=O)c2cccc(C)c2)cc1`, the inhibition is 18.1% (inactive). Next, `Cc1cc(/C=N/NC(=O)c2cccnc2)c(C)n1CC(C)C`: 80.1% (active); `COc1ccc(OC)c(CNC(=O)CCc2nc(-c3cccs3)no2)c1`: 4.93% (inactive); `Cc1cccc(CSc2nnc(C)c(=O)n2N)c1`: -13% (inactive).

In the case of `Cc1ccc(/C=N/NC(=S)Nc2cccc(S(=O)(=O)N(C)C)c2)o1`, the inhibition is 40.8% (inactive).

For the molecule `CCN(CC)c1ccc(/C=N/Nc2nc(C)cc(=O)[nH]2)cc1`, the inhibition was 2.75% (inactive). As for `S=C(Nc1ccc(Br)cc1)NC1CCN(Cc2ccccc2)CC1`, the inhibition is -5.49% (inactive). Then `O=C(Nc1ccc(Cl)cc1)OCc1cc(-c2ccccc2)on1`, with 49.1% (inactive); and `COc1ccc2c3c(c(=O)oc2c1)C1O[C@](CCCCN2C(=O)c4ccccc4C2=O)(Cc2c1ccc1ccccc21)O3`, with “inactive”. Then `O=C(c1cccs1)N(C(=O)c1cccs1)c1ccccn1`, with 39.7% (inactive).

Take `CC(C)(C)c1ccc(C(CC(=O)O)NS(=O)(=O)Cc2ccccc2)cc1` (centres undefined): the inhibition is 17% (inactive). Next, `O=c1c(-c2ccccc2)coc2cc(O)ccc12`: 93% (active). As for `COc1ccc2[nH]c(C(=O)N3CCN(C)CC3)c(C)c2c1`, the inhibition is -9.68% (inactive). Next, `CCN1/C(=C/c2ccc3ccc(C)cc3[n+]2CC)Sc2ccccc21`: 5.47% (inactive); `O=C(O)CC(c1ccccc1F)N1Cc2ccccc2C1=O` (centres undefined): -12% (inactive).

Regarding `CCCCCCC(=O)N(O)C1CC(=O)N(c2ccccc2)C1=O` (centres undefined), the inhibition is -2.28% (inactive).
